In ChEMBL document CHEMBL1961873, “Compounds: GSK PKIS; Assays: Nanosyn kinase panel” (2012):

Assays:
[1] = system: Proto-oncogene tyrosine-protein kinase receptor Ret (Homo sapiens), P07949 [Y791F]; settings: at 1 µM
[2] = target: Macrophage-stimulating protein receptor (Homo sapiens) (UniProt Q04912); settings: at 0.1 µM
[3] = target: Macrophage-stimulating protein receptor (Homo sapiens) (UniProt Q04912); settings: at 1 µM
[4] = target: Proto-oncogene tyrosine-protein kinase ROS (Homo sapiens) (UniProt P08922); settings: at 0.1 µM
[5] = target: Proto-oncogene tyrosine-protein kinase ROS (Homo sapiens) (UniProt P08922); settings: at 1 µM
[6] = target: Proto-oncogene tyrosine-protein kinase Src (Homo sapiens) (UniProt P12931); settings: at 0.1 µM
[7] = target: Proto-oncogene tyrosine-protein kinase Src (Homo sapiens) (UniProt P12931); settings: at 1 µM
[8] = target: Tyrosine-protein kinase Srms (Homo sapiens) (UniProt Q9H3Y6); settings: at 0.1 µM
[9] = target: Tyrosine-protein kinase Srms (Homo sapiens) (UniProt Q9H3Y6); settings: at 1 µM
[10] = target: Tyrosine-protein kinase SYK (Homo sapiens) (UniProt P43405); settings: at 0.1 µM
[11] = target: Tyrosine-protein kinase SYK (Homo sapiens) (UniProt P43405); settings: at 1 µM
[12] = target: T1, Tyrosine-protein kinase Tec (Homo sapiens) (UniProt P42680); settings: at 0.1 µM
T1 sequence (whole entry): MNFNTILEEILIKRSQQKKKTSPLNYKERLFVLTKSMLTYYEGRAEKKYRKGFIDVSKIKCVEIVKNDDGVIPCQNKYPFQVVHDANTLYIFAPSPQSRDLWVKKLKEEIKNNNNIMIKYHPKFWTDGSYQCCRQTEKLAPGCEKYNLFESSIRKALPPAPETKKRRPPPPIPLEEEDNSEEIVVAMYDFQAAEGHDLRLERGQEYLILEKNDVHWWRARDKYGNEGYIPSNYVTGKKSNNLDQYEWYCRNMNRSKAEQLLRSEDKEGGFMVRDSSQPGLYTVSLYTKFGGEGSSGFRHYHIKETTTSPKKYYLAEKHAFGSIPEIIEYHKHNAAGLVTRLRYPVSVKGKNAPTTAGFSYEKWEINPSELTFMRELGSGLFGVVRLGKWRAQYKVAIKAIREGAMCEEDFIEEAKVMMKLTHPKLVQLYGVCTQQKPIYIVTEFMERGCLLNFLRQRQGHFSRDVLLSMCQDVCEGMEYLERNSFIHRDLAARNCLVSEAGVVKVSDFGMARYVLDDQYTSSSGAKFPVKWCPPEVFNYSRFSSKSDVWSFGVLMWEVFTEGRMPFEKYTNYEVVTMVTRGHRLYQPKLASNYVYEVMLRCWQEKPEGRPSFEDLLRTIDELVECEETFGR

[13] = target: T1, Tyrosine-protein kinase Tec (Homo sapiens); settings: at 1 µM
[14] = target: Angiopoietin-1 receptor (Homo sapiens) (UniProt Q02763); settings: at 0.1 µM
[15] = target: Angiopoietin-1 receptor (Homo sapiens) (UniProt Q02763); settings: at 1 µM
[16] = target: T2, Non-receptor tyrosine-protein kinase TNK1 (Homo sapiens) (UniProt Q13470); settings: at 0.1 µM
T2 sequence (whole entry): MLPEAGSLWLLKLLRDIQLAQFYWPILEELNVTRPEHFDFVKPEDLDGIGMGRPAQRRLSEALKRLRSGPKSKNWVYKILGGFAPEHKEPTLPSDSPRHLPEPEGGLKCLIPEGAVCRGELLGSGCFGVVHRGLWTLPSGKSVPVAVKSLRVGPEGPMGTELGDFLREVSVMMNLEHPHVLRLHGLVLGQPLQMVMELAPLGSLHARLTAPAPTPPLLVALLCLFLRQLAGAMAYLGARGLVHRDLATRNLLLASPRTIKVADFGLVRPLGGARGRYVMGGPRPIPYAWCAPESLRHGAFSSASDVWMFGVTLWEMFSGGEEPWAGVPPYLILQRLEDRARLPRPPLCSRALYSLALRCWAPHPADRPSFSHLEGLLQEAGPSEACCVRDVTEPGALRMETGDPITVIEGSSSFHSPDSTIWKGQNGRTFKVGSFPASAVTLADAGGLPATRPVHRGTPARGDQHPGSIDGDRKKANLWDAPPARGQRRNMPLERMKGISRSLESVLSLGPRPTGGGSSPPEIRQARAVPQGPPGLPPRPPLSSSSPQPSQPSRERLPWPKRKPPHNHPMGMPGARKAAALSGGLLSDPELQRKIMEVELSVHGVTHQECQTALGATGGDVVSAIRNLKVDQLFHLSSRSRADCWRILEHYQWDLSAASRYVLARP

[17] = target: T2, Non-receptor tyrosine-protein kinase TNK1 (Homo sapiens); settings: at 1 µM
[18] = target: Activated CDC42 kinase 1 (Homo sapiens) (UniProt Q07912); settings: at 0.1 µM
[19] = target: Activated CDC42 kinase 1 (Homo sapiens) (UniProt Q07912); settings: at 1 µM
[20] = target: High affinity nerve growth factor receptor (Homo sapiens) (UniProt P04629); settings: at 0.1 µM;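 note: each value is a mean of replicate percent inhibition readings against TRKA kinase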
Sequence of High affinity nerve growth factor receptor (Homo sapiens) (P04629 33-796 limits assumed): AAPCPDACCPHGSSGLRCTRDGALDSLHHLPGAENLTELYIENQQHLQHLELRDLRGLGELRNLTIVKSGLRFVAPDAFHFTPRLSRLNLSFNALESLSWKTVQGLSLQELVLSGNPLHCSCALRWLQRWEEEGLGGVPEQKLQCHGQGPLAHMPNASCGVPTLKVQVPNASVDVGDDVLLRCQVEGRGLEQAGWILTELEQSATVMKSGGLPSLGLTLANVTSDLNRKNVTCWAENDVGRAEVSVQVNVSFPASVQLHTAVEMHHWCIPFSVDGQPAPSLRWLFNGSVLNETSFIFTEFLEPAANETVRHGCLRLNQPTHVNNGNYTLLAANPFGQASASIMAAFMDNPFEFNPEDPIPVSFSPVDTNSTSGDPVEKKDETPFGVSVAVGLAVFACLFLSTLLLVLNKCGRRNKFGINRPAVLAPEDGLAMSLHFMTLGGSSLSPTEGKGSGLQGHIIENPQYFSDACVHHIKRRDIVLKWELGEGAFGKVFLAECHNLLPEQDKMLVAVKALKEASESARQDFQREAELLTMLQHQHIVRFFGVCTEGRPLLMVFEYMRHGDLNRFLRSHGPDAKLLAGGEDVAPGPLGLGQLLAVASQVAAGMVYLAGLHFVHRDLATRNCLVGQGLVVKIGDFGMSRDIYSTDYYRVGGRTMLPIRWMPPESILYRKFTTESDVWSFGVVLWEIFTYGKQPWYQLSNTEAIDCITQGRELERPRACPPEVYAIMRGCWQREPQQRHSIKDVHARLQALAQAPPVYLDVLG

Sequence of Tyrosine-protein kinase Srms (Homo sapiens) (Q9H3Y6 whole entry): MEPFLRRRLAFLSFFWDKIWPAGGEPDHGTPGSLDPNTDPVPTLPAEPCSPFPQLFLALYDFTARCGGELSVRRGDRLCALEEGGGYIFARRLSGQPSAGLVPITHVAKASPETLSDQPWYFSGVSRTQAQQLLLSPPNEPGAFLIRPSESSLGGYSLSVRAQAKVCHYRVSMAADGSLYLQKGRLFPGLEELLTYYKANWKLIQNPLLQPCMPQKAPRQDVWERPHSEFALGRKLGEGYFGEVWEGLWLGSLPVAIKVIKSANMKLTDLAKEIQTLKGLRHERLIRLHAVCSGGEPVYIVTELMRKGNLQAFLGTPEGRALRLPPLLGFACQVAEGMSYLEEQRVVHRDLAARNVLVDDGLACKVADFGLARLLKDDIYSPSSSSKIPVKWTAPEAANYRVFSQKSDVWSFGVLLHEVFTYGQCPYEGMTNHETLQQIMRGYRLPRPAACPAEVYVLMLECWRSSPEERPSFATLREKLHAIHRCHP
Sequence of Proto-oncogene tyrosine-protein kinase receptor Ret (Homo sapiens), P07949 [Y791F] (P07949 whole entry Y791F): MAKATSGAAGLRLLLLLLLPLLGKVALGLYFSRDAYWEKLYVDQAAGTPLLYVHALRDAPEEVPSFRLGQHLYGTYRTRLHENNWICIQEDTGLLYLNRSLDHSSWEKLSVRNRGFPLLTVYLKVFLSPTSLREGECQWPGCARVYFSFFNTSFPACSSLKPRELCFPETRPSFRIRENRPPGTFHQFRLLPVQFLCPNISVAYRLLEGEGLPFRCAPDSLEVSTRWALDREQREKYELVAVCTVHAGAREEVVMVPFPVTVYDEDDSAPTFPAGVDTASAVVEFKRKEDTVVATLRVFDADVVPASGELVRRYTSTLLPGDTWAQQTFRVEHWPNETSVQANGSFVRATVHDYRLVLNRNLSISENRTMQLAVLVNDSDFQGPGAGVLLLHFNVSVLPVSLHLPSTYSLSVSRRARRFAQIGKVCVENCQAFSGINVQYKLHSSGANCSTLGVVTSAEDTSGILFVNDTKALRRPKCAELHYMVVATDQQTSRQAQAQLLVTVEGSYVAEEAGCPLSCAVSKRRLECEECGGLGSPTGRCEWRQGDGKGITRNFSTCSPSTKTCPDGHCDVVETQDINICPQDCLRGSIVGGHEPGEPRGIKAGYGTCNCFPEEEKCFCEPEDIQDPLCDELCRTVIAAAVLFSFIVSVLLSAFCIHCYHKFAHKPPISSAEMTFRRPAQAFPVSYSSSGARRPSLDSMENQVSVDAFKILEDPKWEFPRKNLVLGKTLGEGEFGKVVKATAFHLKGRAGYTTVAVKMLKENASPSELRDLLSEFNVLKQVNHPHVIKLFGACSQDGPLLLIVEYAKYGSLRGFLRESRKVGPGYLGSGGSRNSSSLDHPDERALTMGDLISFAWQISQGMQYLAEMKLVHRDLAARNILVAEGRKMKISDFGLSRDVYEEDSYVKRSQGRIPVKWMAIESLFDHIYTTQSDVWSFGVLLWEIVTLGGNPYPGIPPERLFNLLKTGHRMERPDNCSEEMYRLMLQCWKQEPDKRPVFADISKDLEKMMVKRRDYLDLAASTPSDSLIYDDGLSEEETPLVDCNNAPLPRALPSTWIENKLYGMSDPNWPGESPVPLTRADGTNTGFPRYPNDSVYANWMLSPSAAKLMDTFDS
Sequence of Macrophage-stimulating protein receptor (Homo sapiens) (Q04912 25-304 limits assumed): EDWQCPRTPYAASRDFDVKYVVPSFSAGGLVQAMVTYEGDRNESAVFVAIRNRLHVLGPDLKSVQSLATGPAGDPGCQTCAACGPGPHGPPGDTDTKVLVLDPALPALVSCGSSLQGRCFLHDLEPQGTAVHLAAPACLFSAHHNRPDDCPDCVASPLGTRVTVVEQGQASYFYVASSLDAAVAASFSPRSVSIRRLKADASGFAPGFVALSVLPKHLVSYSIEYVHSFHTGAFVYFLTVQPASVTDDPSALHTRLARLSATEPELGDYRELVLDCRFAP
Sequence of Macrophage-stimulating protein receptor (Homo sapiens) (Q04912 310-1400 limits assumed): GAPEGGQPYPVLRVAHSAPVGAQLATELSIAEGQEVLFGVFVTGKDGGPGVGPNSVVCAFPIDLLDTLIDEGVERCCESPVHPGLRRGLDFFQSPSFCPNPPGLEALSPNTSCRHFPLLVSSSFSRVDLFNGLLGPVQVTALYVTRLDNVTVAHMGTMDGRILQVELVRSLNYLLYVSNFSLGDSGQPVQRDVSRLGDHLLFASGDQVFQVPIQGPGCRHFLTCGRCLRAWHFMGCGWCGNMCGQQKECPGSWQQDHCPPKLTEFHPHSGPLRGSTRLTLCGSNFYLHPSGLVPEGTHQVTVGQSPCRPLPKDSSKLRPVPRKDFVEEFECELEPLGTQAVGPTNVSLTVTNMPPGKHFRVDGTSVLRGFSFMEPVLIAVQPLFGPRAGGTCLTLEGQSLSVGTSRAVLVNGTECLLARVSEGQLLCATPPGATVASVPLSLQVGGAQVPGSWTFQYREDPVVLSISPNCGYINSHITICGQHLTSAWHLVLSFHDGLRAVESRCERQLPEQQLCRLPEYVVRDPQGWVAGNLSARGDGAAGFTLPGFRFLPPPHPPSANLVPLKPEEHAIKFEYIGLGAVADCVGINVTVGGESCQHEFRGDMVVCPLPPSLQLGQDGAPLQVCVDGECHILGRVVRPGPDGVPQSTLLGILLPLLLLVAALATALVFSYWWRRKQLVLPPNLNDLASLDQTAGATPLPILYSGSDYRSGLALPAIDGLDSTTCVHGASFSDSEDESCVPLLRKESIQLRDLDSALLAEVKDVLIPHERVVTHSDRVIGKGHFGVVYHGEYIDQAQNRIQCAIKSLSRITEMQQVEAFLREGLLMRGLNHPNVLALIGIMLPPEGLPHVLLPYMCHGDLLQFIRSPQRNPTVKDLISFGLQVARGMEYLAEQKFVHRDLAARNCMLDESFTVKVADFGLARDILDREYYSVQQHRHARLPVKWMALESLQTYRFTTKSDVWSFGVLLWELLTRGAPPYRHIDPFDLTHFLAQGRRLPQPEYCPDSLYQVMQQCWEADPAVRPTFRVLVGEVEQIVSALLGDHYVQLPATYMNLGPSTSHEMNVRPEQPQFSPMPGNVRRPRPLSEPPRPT
Sequence of Proto-oncogene tyrosine-protein kinase Src (Homo sapiens) (P12931 2-536 limits assumed): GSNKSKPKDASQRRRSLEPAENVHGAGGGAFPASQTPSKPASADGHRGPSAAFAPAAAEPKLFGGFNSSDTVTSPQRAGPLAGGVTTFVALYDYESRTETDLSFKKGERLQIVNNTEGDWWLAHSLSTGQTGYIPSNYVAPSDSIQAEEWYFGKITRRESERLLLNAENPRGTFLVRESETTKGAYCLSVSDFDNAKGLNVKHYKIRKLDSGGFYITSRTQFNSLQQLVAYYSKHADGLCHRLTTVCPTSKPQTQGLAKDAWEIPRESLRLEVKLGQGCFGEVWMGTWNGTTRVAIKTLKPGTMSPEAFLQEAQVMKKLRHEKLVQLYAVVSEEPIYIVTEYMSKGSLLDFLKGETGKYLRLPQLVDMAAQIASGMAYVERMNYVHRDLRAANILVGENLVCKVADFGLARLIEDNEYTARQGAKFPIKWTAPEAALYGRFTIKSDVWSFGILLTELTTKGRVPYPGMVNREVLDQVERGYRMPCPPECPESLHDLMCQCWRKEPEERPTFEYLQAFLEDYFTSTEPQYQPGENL

SMILES | inhibition [1] | inhibition [2] | inhibition [3] | inhibition [4] | inhibition [5] | inhibition [6] | inhibition [7] | inhibition [8] | inhibition [9] | inhibition [10] | inhibition [11] | inhibition [12] | inhibition [13] | inhibition [14] | inhibition [15] | inhibition [16] | inhibition [17] | inhibition [18] | inhibition [19] | inhibition [20]
Cc1cccc(-c2n[nH]cc2-c2ccc3ncccc3n2)n1 | 18.7% | 3.7% | 1.79% | 1.26% | 4.08% | 2.63% | 3.67% | 0.03% | 3.34% | 1.27% | -0.38% | 0.76% | 1.51% | 1.2% | 3.33% | -0.63% | 0.33% | -0.11% | 0.91% | -1%
CC1=C(C(=O)Nc2ccc3[nH]ncc3c2)C(c2ccc3ccccc3c2)CC(=O)N1 (stereo not given) | 60.5% | 34% | 67.5% | 7.1% | 14.5% | 13% | 64.9% | 1.12% | 1.41% | 2.43% | 2.59% | 2.81% | 9.73% | 3.02% | 8.68% | 3.25% | 22.4% | 2.91% | 20.3% | 3.43%
COc1ccc(-c2ccncc2)cc1C(N)=O | 6.78% | 9.12% | 1.15% | 5.72% | 17.5% | 11.3% | 12.4% | -0.54% | -5.88% | -1.18% | 0.26% | 6.14% | 5.31% | 5.23% | 6.4% | 3.12% | 5.16% | 1.17% | 2.39% | 1.19%
Fc1cccc(COc2ccc(Nc3ncnc4sc(-c5cccs5)cc34)cc2Cl)c1 | 2.09% | -5.24% | -0.08% | 5.26% | 4.79% | 2.2% | 2.77% | -1.04% | -1.24% | 0.32% | 1.01% | -0.73% | 1.47% | 1.07% | 2.01% | 3.5% | 4.12% | -0.19% | 1.13% | 1.3%
NC(=O)c1ccc(-c2nc(-c3ccccn3)c(-c3ccc4c(c3)OCO4)[nH]2)cc1 | 13.7% | -0.12% | -1.49% | 2.07% | 2.89% | 3.87% | 4.86% | 2.17% | 1.98% | 0.63% | 0.21% | 3.16% | 2.63% | 5.33% | 5.38% | 1.36% | -0.98% | 0.29% | 1.03% | 1.52%
COc1cc2ncn(-c3cc(O[C@@H](C)c4ccccc4Cl)c(C(N)=O)s3)c2cc1OC | 72% | -0.14% | 2.55% | 5.59% | 29.1% | 10.3% | 30.1% | -3.6% | -1.13% | -2.93% | -4.6% | 1.7% | 7.65% | 4.95% | 24.2% | 33.8% | 79.5% | 3.06% | 6.07% | 1.91%
Cc1cc(O)cc(C)c1/C=C/c1cncc(-c2nn[nH]n2)c1 | 14.4% | 3.43% | 8.76% | 6.66% | 11.7% | 11.4% | 69.4% | 9.68% | 48.1% | -3.2% | -1.42% | 15.1% | 65% | 4% | 4.4% | 35.1% | 84.2% | 1.68% | 22% | 3.09%
COc1ccc2cc(-c3c(-c4ccncc4)nc(-c4ccc([S+](C)[O-])cc4)n3C)ccc2c1 (stereo not given) | -4.94% | 4.56% | 4.27% | 4.08% | 5.77% | 4.77% | 8.58% | -0.98% | -1.29% | -1.34% | -1.16% | 4.18% | 5.59% | 53.3% | 83.2% | 4.52% | 8.26% | 0.59% | 0.47% | 2.78%
CCn1c(-c2nonc2N)nc2ccncc21 | 1.54% | 0.89% | 0.11% | 2.31% | 2.5% | 8.34% | 4.59% | -0.44% | -0.79% | 0.22% | 1.46% | 2.56% | 3.46% | 2.16% | 2.72% | 3.44% | -5.95% | -0.95% | -2.72% | 0.03%
CCn1c(-c2nonc2N)nc2c(C#CC(C)(C)O)nc(OC[C@@H](N)c3ccccc3)cc21 | 47.4% | 11.5% | 6.11% | 2.07% | 11.2% | 2.45% | 0.1% | 1.94% | 5.92% | -1.58% | 1.52% | 1.68% | 6.92% | 1.25% | 10.4% | -2.6% | 2.87% | 0.28% | 5.21% | -0.3%
O=C1NC(=O)C(c2ccc(Cl)cc2)=C1Nc1ccc(Cl)c(C(=O)O)c1 | -1.73% | -4.02% | 2.12% | 1.45% | 3.13% | 0.48% | -1.52% | 0.85% | 2.75% | -1% | -0.32% | -1.66% | -1.1% | -0.19% | 3.01% | -3.22% | 0.53% | -0.36% | -0.48% | 0.44%
O=C1NC(=O)C(c2ccccc2Cl)=C1Nc1cccc(O)c1 | 6.27% | 1.7% | 4.87% | 3.13% | 6.28% | 3.41% | 7.83% | -0.89% | -2.12% | 0.85% | -0.68% | 3.78% | 4.55% | 1.47% | 5.97% | 3.82% | 2.57% | 1.29% | 3.26% | 4.19%
COc1ccc(COc2ccc(Cc3cnc(N)nc3N)cc2OC)cc1 | 4.28% | 1.99% | 5.55% | 5.47% | 4.98% | 3.77% | 1.97% | 1.82% | 1.88% | 1.51% | 0.65% | 1.62% | 2.91% | 2.2% | 8.78% | 0.7% | -8.3% | 2.24% | 3.64% | 32.4%
